# Laboratory results taken from PubChem BioAssay AID651812 (National Center for Advancing Translational Sciences (NCATS), 2012).
# About 650 (31%) of roughly 2,100 compounds were called active. Roughly 16% stayed inconclusive and do not appear here. Some of the results follow. Unmarked numbers belong to inactive results. The call rests on the fitted dose curve; in most records, active means well fitted inhibition curve with a large enough effect; inconclusive means small, poorly fitted or top-dose-only effect; inactive means flat fitted curve, though single readings scatter.
# Assay: qHTS for inhibitors of Vif-A3G interactions: Cherry picks; further: nearly all actives have a fitted effect of over 80% in size; on activity, negative = fluorescence increase: % of control where 0% means no effect
# Conditions: HeLa A3G-eYFP + Vif (tagged APOBEC3G with the HIV-1 protein that degrades it), 24 h; Potency: eYFP fluorescence increase; series mostly up to 36.9 µM; activity, negative = fluorescence increase: at the top concentration
# Summary of the method: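 Cherry-picked compounds tested at several concentrations on A3G-eYFP/Vif HeLa cells for 24 hours; loss of Vif-driven degradation read as eYFP fluorescence by cytometric plate imaging, 488 nm excitation, 500-530 nm emission.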
# Potency means the concentration at half of the fitted maximal effect.
Structure (SMILES),"activity, negative = fluorescence increase",Potency
Cc1ccc(C2NC(=O)c3ccccc3N2)s1 (configuration not stated),-2.05%,–
Fc1ccc(COc2ccc3ccccc3c2CNc2nn[nH]n2)cc1,-6.32%,–
Cc1c(NC(=O)c2csc3c2CCCC3)c(=O)n(-c2ccccc2)n1C,-0.126% [at 46.1 µM],–
CC1(C(=O)NCc2ccc(F)c(F)c2)Cc2c(-c3cccc(C(N)=O)c3)ccnc2O1 (configuration not stated),-4.8%,–
COc1ccc(-n2c(O)c(/C=N/NS(=O)(=O)c3ccc(C)cc3)c3ccccc3c2=O)cc1OC,–,18.4 µM (active)
CC(=Nc1ccccc1)C1=C(O)C(Cc2ccccc2)NC1=O (configuration not stated),-18.4%,–
COC(=O)c1[nH]c2c(c1C(=O)OC)CCc1ccccc1-2,-19.5% [at 46.1 µM],–
COc1ccc(S(=O)(=O)N2N=C(C)Oc3ccccc3C2=O)cc1,-6.59%,–
COc1ccc(N=c2oc3ccc(OC)cc3cc2-c2nc3ccccc3[nH]2)cc1,-6.38%,–
COc1ccc2[nH]c(C(=O)N/N=C/c3ccc(OC)c(O)c3)cc2c1,-3.2%,–
CC(C)(C)n1ncc2c(=O)n(CC(=O)NCc3ccc(F)cc3)cnc21,-5.38%,–
Cc1ccc(/C=N/NC(=O)c2ccc3ccccc3c2)s1,-17.8%,–
O=[N+]([O-])c1ccccc1S(=O)(=O)Nc1ccc(-c2ccc(N3CCOCC3)nn2)cc1,–,23.1 µM (active)
CCOC(=O)Cc1csc(NC(=O)c2sc3nc4c(C)cc(C)cc4cc3c2N)n1,–,20.6 µM (active)
Cc1nn(-c2ccc(F)cc2)c(Cl)c1/C=C1\C(=O)Nc2ccccc21,-7.22%,–
CCn1c2ccccc2c2c3ncc4cccn4c3ccc21,–,23.1 µM (active)
C=C(C)CNC(=S)N/N=C1\CCCCc2ccccc21,-2.89% [at 46.1 µM],–
O=C(c1cc(-c2ccncc2)nc2ccccc12)N1CCN(c2ccccn2)CC1,-7.38%,–
COc1cccc(/C=N/n2c(C3CCCCC3)n[nH]c2=S)c1O,8.61% [at 46.1 µM],–
CCOC(=O)c1c(CN(CC)CC)n(-c2ccccc2)c2ccc(O)cc12,-3%,–
COc1ccc(CN(C(C)=O)c2cccc(C)c2C)cc1,-5.97%,–
O=C(NC(=S)N1CCN(c2ccccn2)CC1)c1ccccc1,-8.21% [at 46.1 µM],–
Cn1c(=O)c2cc(NC(=O)NCc3ccccc3)ccc2n1C/C=C/c1ccccc1,-4.85%,–
CN1/C(=C/C=C(/C#N)C(N)=O)C(C)(C)c2ccccc21,-16.1%,–
Cc1sc(-c2cc3c([nH]c2=O)CC(c2ccccc2)CC3=O)nc1-c1ccc(Cl)cc1 (configuration not stated),–,20.6 µM (active)
COc1ccc(NC(=O)c2ccc(NC(=O)C(C)C)cc2)c([N+](=O)[O-])c1,–,10.3 µM (active)

Structure (SMILES),"activity, negative = fluorescence increase",Potency
O=C(Cc1n[nH]c(=O)c2ccccc12)OCC(=O)c1ccc2c(c1)OCCO2,-14.4%,–
COc1ccc(C(=O)/C=C/Nc2ccc([N+](=O)[O-])cc2C)c(OC)c1,–,11.6 µM (active)
COc1cc(S(=O)(=O)Nc2ccccc2N2CCCCC2)ccc1NC(C)=O,2.56%,–
COC(=O)Nc1ccc(S(=O)(=O)N2CCCc3ccccc32)cc1,-4.64%,–
COc1ccc(NC(=O)C2(C)Cc3c(-c4ccc5c(c4)OCO5)ccnc3O2)cn1 (configuration not stated),-0.638%,–
COc1cccc(C(=O)Nc2sc3c(c2C#N)CCN(C(C)=O)C3)c1,-8.68%,–
COc1ccc(/C=N/n2cc(-c3ccccc3)nc2N)cc1,-2.95%,–
Cc1ccc(-c2cc(NC=O)c3ncc(-c4cccc(C(=O)N(C)C)c4)n3c2)cc1,-12.4%,–
O=C(NCC1CCCO1)c1nn2c(C(F)(F)F)cc(-c3cc(Br)cs3)nc2c1Br (configuration not stated),–,13 µM (active)
COc1cc(/C=N/NC(=O)c2cc(-c3c(C)nn(-c4ccccc4)c3C)n[nH]2)ccc1O,-8.18%,–
CC1CCN(c2ccc3c(c2)S(=O)(=O)c2cccc(C(=O)NCc4cccc(F)c4)c2C3=O)CC1,–,14 µM (active)
COc1ccc(OC)c(C2CC(=O)c3c([nH]c(C(=O)OCC4CCCO4)c3C)C2)c1 (configuration not stated),-7.09%,–
CC1(C(=O)NCc2ccccc2)Cc2c(-c3ccc(C(N)=O)cc3)ccnc2O1 (configuration not stated),-2.29%,–
CCS(=O)(=O)C1=NN2C(=N)/C(=C\c3ccc(SCc4ccco4)o3)C(=O)N=C2S1,-18.8% [at 46.1 µM],–
COc1cc(SC)ccc1C(=O)N1CCN(c2ccccc2OC)CC1,-7.48%,–
Cc1ccc(C(=O)Nc2sc(Cc3ccc4c(c3)OCO4)c(C)c2C(N)=O)cc1,-26.3% [at 46.1 µM],–
C=CCOc1c(Cl)cc(C(=S)N2CCCC2)cc1OCC,-12.3%,–
Cc1nc2c3ccccc3n(Cc3ccccc3F)c2s1,5.45%,–
Cc1c(Cl)cccc1-c1ccc(/C=C(\C#N)c2nc3ccccc3[nH]2)o1,–,16.4 µM (active)
CC(C)CC(=O)NC(=S)N(Cc1ccccc1)Cc1ccccc1,6.36% [at 46.1 µM],–
CC1(C(=O)Nc2ccc3c(c2)OCO3)Cc2c(-c3ccccc3)ccnc2O1 (configuration not stated),1.09%,–
O=C(N/N=C\C=C\c1ccc([N+](=O)[O-])o1)c1cccs1,–,15.8 µM (active)
CCOC(=O)N1CCN(C(=O)c2[nH]c(C(F)(F)F)nc2-c2ccccc2)CC1,-3.99%,–
COc1ccc(C2=NOC(C(=O)NCc3cccs3)C2)cc1OC (configuration not stated),-1.9%,–
CCOc1ccc(/C=N/NC(=O)c2cc3c(OC)cc(OC)c(OC)c3[nH]2)cc1,1.38%,–
Cc1cccc(C)c1OCCNC(=O)C(=O)NCc1ccco1,2.6%,–

Structure (SMILES),"activity, negative = fluorescence increase",Potency
COc1ccc(Cn2c(=O)cc(N)n(-c3ccccc3C)c2=O)cc1,-10.8%,–
O=C(CCCCn1c(=O)c2ccccc2n(Cc2ccc(F)cc2)c1=O)NCc1ccco1,-10.3%,–
CC[n+]1ccc(/C=C/c2c[nH]c3ccccc23)cc1,–,14.6 µM (active)
C/C(=N\NC(=S)NCc1ccccc1)c1cccs1,-8.35% [at 46.1 µM],–
COc1ccccc1Nc1cc2cc(Br)ccc2c(=O)[nH]1,-6.94%,–
ClCc1nc2ccccc2n1Cc1ccccc1,–,16.4 µM (active)
Cc1ccc2[nH]cc(/C=C/c3cc[n+](C)cc3)c2c1,–,4.44 µM (active)
Cc1nnc(NC(=O)c2sc3nc(-c4cccs4)cc(C(F)(F)F)c3c2N)s1,–,9.2 µM (active)
CCn1c(O)c(/C=N/N=C/c2ccc(OC)cc2)c2cc(C3=NNC(=O)CC3)ccc21,–,5.8 µM (active)
COc1ccc2nc3ccccc3nc2c1NC(=O)c1ccc(Br)cc1,–,14.6 µM (active)
COc1ccccc1Nc1nnc(SCC2CCCCO2)s1 (configuration not stated),-0.68%,–
COc1ccc(N/C=C/C(=O)c2sc(-c3ccccc3)nc2C)cc1,-3.35%,–
C[C@H]1CN([C@@H](C)CO)C(=O)Cc2cc(NC(=O)CCC(F)(F)F)ccc2O[C@H]1CN(C)S(=O)(=O)c1ccc(F)cc1,-5.1%,–
O=C(NCc1cccc(C(F)(F)F)c1)c1cccc2c1C(=O)c1ccc(N3CCC(Cc4ccccc4)CC3)cc1S2(=O)=O,–,18.4 µM (active)
COc1cc(N2CCCC2)c(OC)cc1/C=C1/NC(=S)NC1=O,–,2.5 µM (active)
CCOc1ccc(Cn2c3ccc(OC)cc3c3nc4ccccc4nc32)cc1,–,16.4 µM (active)
CC1(C(=O)NCc2ccco2)Cc2c(-c3ccc(C(N)=O)cc3)ccnc2O1 (configuration not stated),-4.41%,–
CSC1=NC(C(Cl)(Cl)Cl)N=C(c2ccccc2)N1 (configuration not stated),-0.698%,–
CC(=O)Nc1ccc(S(=O)(=O)Nc2nc3ccccc3nc2Sc2nncn2C)cc1,-27.3% [at 46.1 µM],–
COc1cccc(Nc2nc(Nc3ccc(Cl)c(C(=O)O)c3)nc(C)c2[N+](=O)[O-])c1,1.14%,–
COc1cc(/C=C2\COC/C(=C\c3cc(OC)c(OC)c(OC)c3)C2=O)cc(OC)c1OC,-2.34%,–
COc1ccc(-n2c(O)c(/C=N/NS(=O)(=O)c3ccc(C)c([N+](=O)[O-])c3)c3ccccc3c2=O)cc1OC,–,11.6 µM (active)
Cc1ccc(SC2=C(Sc3ccc(C)cc3)C(=O)c3ccccc3C2=O)cc1,–,16.4 µM (active)
O=C(Nc1nc2ccccc2s1)c1ccc([N+](=O)[O-])o1,-9.27%,–
CCCn1c(SCC(=O)Nc2ccccc2OC)nnc1-c1ccco1,-6.38%,–
COc1ccc(C2=NOC(C(=O)NCc3ccc(F)cc3)C2)cc1 (configuration not stated),-7.76%,–

Structure (SMILES),"activity, negative = fluorescence increase",Potency
COc1cccc(C(=O)N/N=C/C(Br)=C/c2ccccc2)c1,-2.9%,–
CN(C)c1ccc(/C=C/c2ccnc3ccc(Br)cc23)cc1,–,2.59 µM (active)
O=c1[nH]c(NCc2ccco2)nnc1Cc1ccccc1Cl,-11.5%,–
CCc1ccc(/C=N/NC(=O)c2cc(-c3ccncc3)nc3ccccc23)s1,-2.61%,–
CC(=O)N/N=C/c1cc(C(C)(C)C)cc(/C=N/NC(C)=O)c1O,–,23.1 µM (active)
CCOC(=O)c1c(CC(C)C)csc1/N=C/C1C(=O)CCCC1=O,2.43% [at 46.1 µM],–
O=C1c2cccc3c(N4CCCCC4)ccc(c23)C(=O)N1c1ccccc1O,–,1.3 µM (active)
CC(=O)c1cc2c(cc1NS(=O)(=O)c1ccc(C)cc1)OCCO2,-0.455%,–
COc1cc(C2C(C#N)=C(N)Oc3cc(O)ccc32)cc2c1OCO2 (configuration not stated),3.33%,–
N#C/C(=C/c1ccc(N2CCCCCC2)o1)c1cccc(F)c1,–,3.66 µM (active)
C[C@H](O)[C@@H]1CN2CCc3c([nH]c4ccccc34)[C@@H]2C[C@@H]1N(C)C(=O)c1ccco1,-0.738%,–
CC[N+](C)(C)c1ccc(/C=C/c2ccncc2)cc1,–,20.6 µM (active)
Cc1cc2cc(C#N)c(SCC(=O)Nc3nonc3C)nc2cc1C,–,14.6 µM (active)
Nc1c(C(=O)c2ccc(Cl)cc2)sc2nc3c(cc12)CCC3,–,18.4 µM (active)
Cc1ccc2nc3sc(C(=O)N4CCCc5ccccc54)c(N)c3cc2c1,–,14 µM (active)
C/C(=N\NC(=O)C(C)n1nc(C)c([N+](=O)[O-])c1C)c1ccccc1O (configuration not stated),-0.134% [at 46.1 µM],–
N#C/C(=C/c1ccc(N2CCOCC2)o1)C(=O)NC1CCCCC1,–,18.4 µM (active)
COc1ccc2c(c1)N(C)/C(=C/c1cccc[n+]1C)S2,–,14 µM (active)
S=C(Nc1ccccc1)N1CCn2c1nc1ccccc12,-1.43%,–
CCOc1ccc(C(=O)COC(=O)Cc2n[nH]c(=O)c3ccccc23)cc1,-3.45%,–
COc1ccc(C(=O)N2CCN(c3cccc(Cl)c3)CC2)cc1S(=O)(=O)NC1CC1,-4.75%,–
CC(CC(=O)Nc1ccc2c(c1)c(=O)n(C)n2-c1ccccc1)c1ccccc1 (configuration not stated),-10.9%,–
Nc1c(C(=O)Nc2nccs2)sc2nc(-c3cccs3)cc(C(F)(F)F)c12,–,14 µM (active)
CCOC(=O)c1cnc(-n2nc(C)cc2C)nc1NNc1cc(C)nc(-c2ccccc2)n1,-4.37% [at 46.1 µM],–
